In the experiment the target is Albumin (Bos taurus) (UniProt P02769). The experiment in a line: compounds binding labelled BSA control protein – biochemical, small-molecule microarray, Alexa647 label, 635/667 nm fluorescence, artefact control for SMM control protein annotation, profiling panel (AID 1118).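 Further: score merges 667 nm emission intensity and signal-to-noise per printed compound spot.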 Conditions: BSA-A647 binding, fluorescence 635 nm, higher = more signal.
Sequence of Albumin (Bos taurus) (P02769 whole entry, looked up): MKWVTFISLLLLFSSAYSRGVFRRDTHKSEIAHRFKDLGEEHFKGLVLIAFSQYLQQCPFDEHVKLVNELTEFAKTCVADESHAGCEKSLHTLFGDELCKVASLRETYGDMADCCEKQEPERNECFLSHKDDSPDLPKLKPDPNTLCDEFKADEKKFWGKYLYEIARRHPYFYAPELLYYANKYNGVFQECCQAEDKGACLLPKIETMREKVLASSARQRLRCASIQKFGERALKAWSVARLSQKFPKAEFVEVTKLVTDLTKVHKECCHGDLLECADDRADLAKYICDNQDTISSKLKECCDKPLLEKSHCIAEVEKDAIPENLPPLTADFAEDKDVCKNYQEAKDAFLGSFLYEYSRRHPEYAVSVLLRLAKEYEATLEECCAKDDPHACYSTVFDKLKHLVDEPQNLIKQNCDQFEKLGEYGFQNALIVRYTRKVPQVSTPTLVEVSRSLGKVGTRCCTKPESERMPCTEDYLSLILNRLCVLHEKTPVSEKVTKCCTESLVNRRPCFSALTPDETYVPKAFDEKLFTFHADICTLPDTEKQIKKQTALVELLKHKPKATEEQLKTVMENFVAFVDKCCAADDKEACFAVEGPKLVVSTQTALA
Regarding `CC[C@H]1C2=C3C(CC[C@H]4C(OCc5ccc(F)cc5C(F)(F)F)OC[C@](C)([C@@H]34)N(C(=O)OC(C)(C)C)C2)C(COC)C1COC` (stereo not given in full), the composite z-score is 0.515.
Under `CC(C)N1C(=O)C[C@@](C(=O)NCCCN(C)C)(c2ccc([N+](=O)[O-])cc2)[C@H]1c1ccc(CO)cc1` stands -0.0399.
`NC(=O)NCC#Cc1ccc2c(c1)[C@]1(C(=O)N2)[C@H](C(=O)NC[C@H](O)c2ccccc2)[C@H]2C(=O)O[C@H](c3ccccc3)[C@H](c3ccccc3)N2[C@@H]1c1ccc(OCCO)cc1` came in with a composite z-score of -0.397.
`Cc1ccccc1C(O)C1C=CC2C(=O)N(C)C(=O)C2N1N(c1ccccc1)c1ccccc1` (stereo not given) displayed a composite z-score of 0.25.
As for `C=CCC(OC(C)=O)[C@@H]1[C@@H](N(Cc2cc3ccccc3o2)C(=O)c2ccc(C)cc2)c2cc(OCCCO)ccc2N1C(=O)Cc1ccc(OC)cc1` (stereo not given in full), the figure is -0.204.
Under `COC(=O)C1=CC(CCCO)=CC(C2CC2)N(C)C=C1C(=O)OC` (stereo not given) stands 1.04.
For the compound `COc1cc2c(cc1OC)CN(C(=O)[C@@H]1[C@H]3C(=O)O[C@H](c4ccccc4)[C@H](c4ccccc4)N3[C@H](c3ccc(OCCO)cc3)[C@@]13C(=O)Nc1ccc(C#CC4(O)CCCCCC4)cc13)CC2`, the composite z-score amounted to 0.872.
Under `COc1cc(OC)c(C(O)C2C=CC3C(=O)N(c4ccccc4)C(=O)C3N2Nc2ccccc2)cc1Br` (stereo not given) stands 0.911; under `COc1ccc([Si](C)(C)[C@@H]2[C@@H](CC(=O)N(CCO)Cc3ccccc3)O[C@]3(C(=O)N(Cc4cccc(N5C(=O)c6cccc7cccc5c67)c4)c4ccccc43)[C@H]2C)cc1`, -0.0059; under `COC(=O)c1c2oc(c1C(=O)OC)C(=O)N(C)Cc1cn(nn1)C[C@H](Cc1ccccc1)NC(=O)N[C@H](CO)CC2`, -0.56.
As for `O=C(CS)NCCCCCCNC(=O)[C@H]1C[C@H]2C(=O)N[C@@H](Cc3ccccc3)C(=O)N2[C@H]1c1ccc(O)cc1`, the figure is -0.242; as for `O=C1C2C=CC(C(O)c3ccccc3)N(Nc3ccccc3F)C2C(=O)N1c1ccccc1` (stereo not given), 0.571.
As for `CC(C)(C)N1CC=CC23O[C@@H]4C=CCOC(=O)[C@@H]4[C@H]2C(=O)N(CCCCCCO)[C@@H]3C1=O` (stereo not given in full), the figure is 0.277; as for `CCCCO[C@H]1C[C@H]2C(I)=C[C@@H]1C(=O)[C@]21CO1`, -0.369; as for `C=CCOC(=O)[C@H]1[C@@H]2C(=O)O[C@@H](c3ccccc3)[C@@H](c3ccccc3)N2[C@@H](c2ccc(OCCOC(=O)[C@@H]3C[C@@H]4C(=O)N5CCC[C@H]5C(=O)N4[C@@H]3c3ccc(O)cc3)cc2)[C@]12C(=O)Nc1ccc(I)cc12`, -0.572.
`C=CCOC(=O)[C@H]1[C@@H]2C(=O)O[C@@H](c3ccccc3)[C@@H](c3ccccc3)N2[C@@H](c2ccc(OCCOC(=O)[C@H]3C[C@H]4C(=O)N[C@@H](CCCCNC(C)=O)C(=O)N4[C@H]3c3ccc(O)cc3)cc2)[C@]12C(=O)Nc1ccccc12` showed a composite z-score of -1.06.
As for `CCOc1cc(C(O)C2C=CC3C(=O)N(C)C(=O)C3N2Nc2ccccc2)ccc1O` (stereo not given), the figure is 1.04; as for `C#CCN([C@@H](Cc1ccc(O)cc1)C(=O)OC)[C@@H](/C=C/C1CC1)[C@H](O)Cc1ccccc1`, -0.865.
As for `O=c1n(-c2ccccc2)c(=O)n2n1CC(COc1ccccc1)=C([C@H](O)CCc1ccccc1)[C@@H]2CO`, the figure is -0.341; as for `CC(=O)NCCCC[C@@H]1NC(=O)[C@H]2C[C@@H](C(=O)NCCCC[N+](C)(C)C)[C@@H](c3cccc(OCCO)c3)N2C1=O`, -1.1.
Consider `CN1C(=O)C2C=CC(C(O)c3ccccn3)N(N(c3ccccc3)c3ccccc3)C2C1=O` (stereo not given), for which the composite z-score was 0.206.
Under `C[N+](C)(C)CCCCCCNC(=O)[C@H]1C[C@H]2C(=O)NCC(=O)N2[C@H]1c1ccc(O)cc1` stands -0.0386.
As for `CCCC[C@@H]1C[C@H]1[C@@H](NC(=O)c1cccs1)c1ccc(C(F)(F)F)cc1`, the figure is -0.999.
For `COc1ccc(CCN2C(=O)[C@@]3(Cc4ccccc42)c2ccccc2C(=O)N(Cc2ccccc2OC)[C@H]3c2ccc(CO)cc2)cc1`, the composite z-score was determined as 0.282.
As for `C[C@@H]1NC(=O)[C@@]23C(=O)N[C@@H](Cc4ccccc4)C2[C@H](C)[C@@]2(C)O[C@H]2C3/C=C/C/C=C\CNC(=O)[C@@H]2CCCN2C1=O` (stereo not given in full), the figure is -0.397; as for `C=C(/C(=C/C[C@H](OC(C)=O)c1cccc(OCCO)c1)c1cnc2ccccc2c1)C(C)C`, 0.195; as for `[N-]=[N+]=NCc1ccccc1[C@H]1OC(c2ccc(OCCCO)cc2)=N[C@@]1(CCS(=O)(=O)c1ccccc1)C(=O)NCC(O)CO` (stereo not given in full), 0.567.
In turn, `Cc1cc(C)cc(N2C(=O)CSC2c2cccc([N+](=O)[O-])c2)c1` (stereo not given) gave a composite z-score of 0.892.
`COCCOC(=O)N1C(=O)[C@@]2(c3cc(C#CC4(O)CCCCCC4)ccc31)[C@H](c1ccc(O)cc1)N1[C@H](c3ccccc3)[C@H](c3ccccc3)OC(=O)[C@H]1[C@@H]2C(=O)NC[C@H](O)c1ccccc1` yielded a composite z-score of 0.179.
Under `COC(=O)c1cn(C[C@@H](Cc2ccccc2)NC(=O)N[C@H](CO)CCc2oc(C(C)=O)c(C(=O)OC)c2C(=O)OC)nn1` stands -0.0181; under `COC(=O)[C@@]1(Cc2ccccc2)[C@H]2c3cc(C(=O)N(C)C)n(Cc4c(CO)[nH]cc(C)c4=O)c3C[C@H]2CN1C(=O)c1ccccc1`, 0.96; under `CC(=O)NCCCC[C@@H]1NC(=O)[C@@H]2C[C@H](C(=O)NCCCC[N+](C)(C)C)[C@H](c3ccc(O)cc3)N2C1=O`, -0.763.
As for `COc1ccc([Si](C)(C)[C@@H]2[C@@H](CC(=O)N3Cc4ccccc4C[C@H]3CO)O[C@]3(C(=O)N(C)c4ccccc43)[C@H]2C)cc1`, the figure is 0.63.
For `COCCOC(=O)N1C(=O)[C@@]2(c3cc(C#CC4=CCCCC4)ccc31)[C@H](C(N)=O)[C@H]1C(=O)O[C@H](c3ccccc3)[C@H](c3ccccc3)N1[C@@H]2c1ccccc1OCCO`, the composite z-score is -0.24.
Under `COC(=O)[C@@]1(Cc2ccc(OC)cc2)[C@@H]2C(=CC(=O)[C@H]2CC(=O)C(=O)N(C)C)CN1C(=O)c1ccccc1` stands 0.982.

The values above are taken from PubChem BioAssay.
